Screening data from PubChem.
Rab9 promoter act – Rab9 promoter activation | Huh7 Rab9 promoter-luciferase reporter, luminescence, 24 h | 320,000 compounds, 2.8% hits | AID 485297 | Potency, µM (doses to about 9.22 µM), hits mostly activators; also: nearly all actives have a fitted effect of over 60% in size
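Measured in stably transfected Huh7 cells bearing a Rab9 promoter–luciferase construct: 24 h compound treatment at 37 °C, followed by luminescence detection.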
ELG1 genotox – inducers of genotoxicity in HEK293T ELG1-luciferase cells | Potency, µM (doses to about 46 µM), most hits filed as activators | 330,000 compounds, 1.3% hits | HEK293T ELG1-luciferase reporter, luminescence, 16 h; also: nearly all actives have a fitted effect of over 60% in size
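Step 1: seed 2,000 HEK293T ELG1-luciferase cells per well. Step 2: add compound or DMSO, incubate 16 hr at 37 °C. Step 3: ONE-Glo, 30 min at room temperature, read luminescence.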
NPC1 promoter act – activators of NPC1 promoter; Huh7 NPC1 promoter luciferase reporter, 24 h; Potency, µM (titrated, usually from 9.22 µM), actives largely listed as activators; 320,000 compounds, 2.4% hits; AID 485313; also: nearly all actives have a fitted effect of over 60% in size
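Quantitative HTS used a cell-based reporter: Huh7 cells stably bearing the NPC1 promoter upstream of luciferase were treated with compounds for 24 h, and promoter activation was read as luminescence.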
FLuc counter – firefly luciferase modulation, counter-screen for miR-21 project; purified FLuc, Km substrates, luminescence inhibition; Potency, µM (doses to about 57.5 µM), most hits filed as inhibitors; 360,000 compounds, 6.9% hits; also: nearly all actives have a fitted effect of over 55% in size
Target sequence (P08659 whole entry, looked up): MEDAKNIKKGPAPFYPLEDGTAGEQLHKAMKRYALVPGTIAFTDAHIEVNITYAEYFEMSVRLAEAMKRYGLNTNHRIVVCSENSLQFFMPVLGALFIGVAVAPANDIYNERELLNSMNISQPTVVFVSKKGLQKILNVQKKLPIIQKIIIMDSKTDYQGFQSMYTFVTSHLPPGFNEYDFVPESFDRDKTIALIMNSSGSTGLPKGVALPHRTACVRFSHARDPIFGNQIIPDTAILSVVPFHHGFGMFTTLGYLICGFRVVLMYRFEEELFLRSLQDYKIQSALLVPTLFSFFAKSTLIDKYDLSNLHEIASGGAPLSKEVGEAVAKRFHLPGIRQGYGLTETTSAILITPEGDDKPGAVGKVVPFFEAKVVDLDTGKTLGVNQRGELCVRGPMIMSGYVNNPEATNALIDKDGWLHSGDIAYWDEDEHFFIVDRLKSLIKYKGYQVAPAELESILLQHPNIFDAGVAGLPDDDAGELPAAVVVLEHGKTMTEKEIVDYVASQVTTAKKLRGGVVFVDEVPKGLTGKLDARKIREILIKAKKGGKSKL
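Purified P. pyralis luciferase (10nM final) with 10uM D-luciferin and 10uM ATP (Km levels) in 50mM Tris acetate pH 7.5, 10mM Mg acetate, 0.01% Tween-20, 0.05% BSA; qHTS 6-point titration, ~60 µM downward; luminescence read.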
uPA surface inh – cell surface uPA generation inhibition; cell surface uPA generation assay, qHTS; 330,000 compounds, 0.31% hits; AID 540303; Potency, µM (top dose mostly 38.3 µM), actives largely listed as inhibitors; active = well fitted inhibition curve with a large enough effect; inconclusive = small, poorly fitted or top-dose-only effect; inactive = no such curve, though single readings can be large or run the other way; tested in mouse RAW 264.7 cells; also: nearly all actives have a fitted effect of over 55% in size
SMN2 splice enh – enhancers of SMN2 splice variant expression; HEK293 SMN2-luciferase splicing reporter, luminescence, 30-36 h; Potency, µM (titrated, usually from 46.1 µM), hits mostly activators; 210,000 compounds, 2.8% hits; also: nearly all actives have a fitted effect of over 55% in size
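HEK293 cells carry an SMN2 minigene-luciferase reporter in which exon 7 inclusion puts luciferase in frame. Cells were seeded at 2000 cells/well, attached for 10-12 hours, then exposed to compounds for 30-36 hours at 37C before ONE-Glo luminescence.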
Hits are given with their value; n = inactive; u = inconclusive; x = no result given. Sampled rows, rich in hits. Any-hit rate of the full collection: about 7.3%. Unless noted, calls follow the shape of the dose curve; as a rule, active = well fitted curve in the direction sought with a large enough effect; inconclusive = small, poorly fitted or top-dose-only effect, or another doubt; inactive = no such curve, though single readings can be large; an effect the other way counts as inactive or inconclusive.

SMILES	Rab9 promoter act	ELG1 genotox	NPC1 promoter act	FLuc counter	uPA surface inh	SMN2 splice enh
CCCN(CCC)CCCNC(=O)c1cc2c(=O)[nH]c3ccccc3c2s1	n	n	n	n	n	x
COc1ccc(S(=O)(=O)N(Cc2nc(-c3ccc(C)cc3)no2)C2CCCCC2)cc1	x	x	x	n	x	n
CN1C(=O)c2cccc3c(S(=O)(=O)Nc4ccccn4)ccc1c23	n	u	n	n	n	u
Cc1cccc(C(=O)O/N=C(\N)CS(=O)(=O)c2ccccc2)c1	n	n	n	n	n	x
O=C(Nc1nc(-c2ccccn2)cs1)c1ccc(F)c(S(=O)(=O)N2CCOCC2)c1	n	n	n	n	3.98µM	x
COc1cc(C(CC(=O)Nc2ccc(Br)cn2)N2Cc3ccccc3C2=O)cc(OC)c1OC (configuration not stated)	x	x	x	n	x	x
COc1ccc(Cl)cc1NC(=O)CSc1c2c(nc3ccccc13)CCC2	x	x	x	n	x	n
Cc1cccc(-c2nc(CN3CCCC(C(=O)N4CCN(c5cc(Cl)ccc5C)CC4)C3)c(C)o2)c1 (configuration not stated)	x	x	x	u	x	n
Brc1ccccc1OCCCn1cnc2ccccc21	4µM	5.8µM	3.2µM	2.4µM	n	u
COc1ccc(-c2c(C)nn(-c3ccccc3)c2N)cc1	u	u	u	21.3µM	x	u
COc1ccc(/C=N/NC(=O)c2ccc3nc[nH]c3c2)cc1	n	n	n	21µM	n	x
Cc1c([N+](=O)[O-])c(C(=O)N2CCCC2)nn1C	n	n	n	n	x	n
Cc1ccccc1-c1nc(NC2CCNCC2)c2ccccc2n1	x	x	x	x	x	n
COc1ccc(/C=C/C(=O)c2ccccc2)cc1COc1ccc(F)cc1	n	n	n	9.5µM	x	n
CCOc1ccc2nc(N3CCN(C(=O)CS(=O)(=O)c4ccc(F)cc4)CC3)sc2c1	x	x	x	3µM	x	x
COc1ccc(C(CNC(=O)c2cc3ccccc3o2)N2CCCC2)cc1 (configuration not stated)	n	n	n	n	n	x
O=C(CSc1ccc(-c2nc3ccccc3[nH]2)cn1)Nc1ccc(S(=O)(=O)NC2CC2)cc1	n	n	n	1.51µM	n	n
CCOc1ccccc1NC(=O)N1CCN(Cc2cc(=O)n3nc(-c4ccc(C)cc4)sc3n2)CC1	x	x	x	n	x	x
CN=C1S/C(=C\c2cn(CC(=O)OC)c3ccccc23)C(=O)N1C	n	n	n	17µM	n	n
CCOC(=O)c1c(N)n[nH]c1-c1ccc(OC)cc1	n	n	n	n	n	u
N/C(CS(=O)(=O)c1ccccn1)=N\OC(=O)c1ccccc1Cl	2.2µM	u	2µM	u	n	x
COc1ccc(Nc2oc(-c3ccc(Cl)cc3)nc2C#N)cc1	u	u	u	2.7µM	n	14µM
COc1cccc(OCc2cc(/C=N/Nc3ccc(C(=O)O)cc3)ccc2OC)c1	u	4.6µM	n	6.7µM	n	x
CCCC(=O)Nc1sc2c(c1C#N)CCCCC2	2.8µM	u	3.2µM	9.5µM	n	11µM
CC(=O)Nc1ccc(NC(=S)Nc2ccccc2)cc1	n	n	n	n	n	n
SMILES	Rab9 promoter act	ELG1 genotox	NPC1 promoter act	FLuc counter	uPA surface inh	SMN2 splice enh
CSCC(=O)NC1CCCc2c1cnn2-c1ccc(C)c(C)c1 (configuration not stated)	n	n	n	n	n	x
CCCCNc1c(-c2ccc(-c3cccc(Cl)c3)cc2)nc2ccccn12	4µM	n	u	11µM	u	x
Cc1ccc(-c2ccc(CCC(=O)O)o2)cc1	n	n	n	10.7µM	x	u
O=C(Nc1ccccc1C(=O)O)c1ccc(NC(=O)C2CCCCC2)cc1	n	n	n	9.5µM	n	x
CCCCCCc1ccc(-c2ncc(N)cn2)cc1	u	u	n	12µM	x	11.2µM
CCCCc1ccc(-c2ccc(C)cc2O)nc1	0.63µM	1.5µM	0.5µM	0.43µM	n	22µM
CCn1c(NCc2cccs2)nc2ccccc21	n	n	n	n	n	u
COc1cc2c(C(=O)N3CCN(C)CC3)c(C)oc2cc1Br	n	n	n	n	n	n
CC(=O)Nc1ccc2c(c1)ncn2C	n	n	n	n	n	n
CN1C(=O)C(C)(C)c2cc(S(=O)(=O)N3CCN(c4ccccc4)CC3)ccc21	n	n	n	n	n	x
N#Cc1c(/N=C/c2ccc(-c3ccc(C(=O)O)c(Cl)c3)o2)sc2c1CCCC2	n	n	n	2.4µM	n	x
